NS1 function inh = qHTS Assay for Inhibitors of Influenza NS1 Protein Function; 0.4% of 270,000 active; AID 2326, 2010; Potency, µM (titrated, usually from 46.1 µM), without a hit: at the highest dose activity, positive = more growth; further: potency means the concentration at half of the fitted maximal effect; actives are rising curves; nearly all actives have a fitted effect of over 50% in size
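S. cerevisiae expressing influenza A NS1, grown in glucose, washed, then diluted 1:100 into pH 6.0 -URA galactose medium with 23 nl compound. Growth recovery read as OD600; NS1-free strain serves as control.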
Shiga toxin inh = A qHTS for Small Molecule Inhibitors of Shiga Toxin. Vero cells, Shiga toxin protein synthesis inhibition reporter. inhibition, % at 38.7 µM. 9.2% of 290,000 active. AID 2315, 2010; in the data active means inhibition mostly above about 28%, no sharp cut-off; inactive means mostly below about 43%; further: 0% is about no effect
Pf growth 48h = Primary qHTS for delayed death inhibitors of the malarial parasite plastid, 48 hour incubation; P. falciparum luciferase growth in erythrocytes, 48 h; Potency, µM (titrated, usually from 28.7 µM), for the others: top-dose activity change, negative = inhibition, hits mostly inhibitors; 5.9% of 310,000 active; active means well fitted inhibition curve with a large enough effect; inconclusive means small, poorly fitted or top-dose-only effect, or another doubt; inactive means no such curve, though single readings can be large or run the other way; further: potency means the concentration at half of the fitted maximal effect; on the % scale 0 is the no-effect control and ±100 the full control effect
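Compounds are pin-transferred into medium, infected erythrocytes (2% hematocrit, 0.1% parasitemia final) are added, and plates sit one parasite generation at 37 C in 5% CO2. Detection reagent is then added and luminescence measured.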
SARS PLP yeast = qHTS of Yeast-based Assay for SARS-CoV PLP; 0.19% of 330,000 active; S. cerevisiae expressing SARS-CoV PLpro, growth rescue; Potency, µM (highest dose often 32.9 µM), for the others: top-dose activity, positive = growth rescue, usual class: activators; further: potency means the concentration at half of the fitted maximal effect; 0% is about no effect; nearly all actives have a fitted effect of over 55% in size
Pf growth 96h = Primary qHTS for delayed death inhibitors of the malarial parasite plastid, 96 hour incubation | Potency, µM (titrated, usually from 28.7 µM), inactives show top-dose activity change, negative = inhibition, usual class: inhibitors | P. falciparum luciferase reporter growth, 96 h | 6.9% of 320,000 active; active means well fitted inhibition curve with a large enough effect; inconclusive means small, poorly fitted or top-dose-only effect, or another doubt; inactive means no such curve, though single readings can be large or run the other way; further: potency means the concentration at half of the fitted maximal effect; on the % scale 0 is the no-effect control and ±100 the full control effect
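Infected RBCs, 2% Hct / 0.05% parasitemia final; luciferase-reporter P. falciparum; cpd 96 h, 37 C, 5% CO2; luciferase detection reagent; luminescence.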
Cycloheximide cs = Cycloheximide Counterscreen for Small Molecule Inhibitors of Shiga Toxin. cell reporter, cycloheximide protein synthesis inhibition counterscreen. max response, %. 12% of 300,000 active. AID 2314, 2010; in the data active means max response mostly above about 13%, no sharp cut-off; inactive means mostly below about 14%; further: read at 38.3 µM for the half of the compounds with a filed dose; 0% is about no effect
An asterisk follows results filed as active; ? = inconclusive; . = not tested or not shown; + = active, no number. Shown are actives, neighbours in structure and some others; about 21% of the full set was active somewhere. Unless noted, the call rests on the fitted dose curve.

SMILES	NS1 function inh	Shiga toxin inh	Pf growth 48h	SARS PLP yeast	Pf growth 96h	Cycloheximide cs
O=C(NCc1cccnc1)c1ccc(-c2cc(Cl)ccc2Cl)o1	-8.5%	-13.9	?	-2.7%	11.7µM*	1.1
O=C(CCS(=O)(=O)c1cccc2nsnc12)NCc1ccccc1Cl	-1.0%	33.4	7.5%	-0.7%	9.28µM*	-2.5
CCOc1ccc(/C=N/Nc2nc(=O)[nH]nc2C)cc1OC	.	33.7*	?	-7.9%	?	32.5*
CCCCNC(=S)N1CCN(c2ccc(C(C)=O)cc2)CC1	2.8%	6.7	?	-1.8%	?	5.3
CCSc1nc2n(n1)C(c1cccc(F)c1)C1=C(CCCC1=O)N2 (stereo not drawn)	0.8%	-18.7	?	-3.6%	?	-3.7
CCOC(=O)C1=C(CNCCc2ccc(Cl)cc2)NC(=O)NC1c1ccc2c(c1)OCO2 (stereo not drawn)	?	-8.5	7.38µM*	-1.7%	.	-1.8
CCOC(=O)CSc1nc(C2CC2)cc(-c2ccc(Cl)cc2)c1C#N	-1.6%	13.6	10.4µM*	2.4%	-27.1%	-5.5
CN(Cc1ccccc1Cl)C(=O)C1CCC(=O)N(C2CCCCCC2)C1 (stereo not drawn)	-18.9%	17.5	?	1.1%	8.4%	14.3*
O=C(Nc1ccc(NC(=O)c2cccs2)cc1)c1ccc2c(c1)OCCO2	7.8%	-7.1	151.1%	-1.0%	36.2%	1.0
C(=C\c1ccco1)/C1=NN(c2ccccc2)C(c2ccco2)C1 (stereo not drawn)	-5.2%	79.9*	8.7%	-21.8%	?	40.4*
O=c1[nH][nH]c(C(F)(F)F)c1C=NCc1cccc(Cl)c1	-11.4%	-17.8	-5.9%	7.0%	.	-1.4
O=C(N/N=C/c1cc(Br)c(Br)o1)c1cccnc1	-4.4%	-1.9	-15.8%	-6.9%	13.1µM*	8.3
CCc1c(C)sc(NC(=O)c2cc(CC(C)C)on2)c1C#N	-12.3%	-14.3	.	-0.6%	13.1µM*	-2.0
COc1ccc(NC(=O)COC(=O)c2ccc(Cl)c(S(N)(=O)=O)c2)c([N+](=O)[O-])c1	9.8%	-5.7	?	0.6%	-18.6%	0.5
CC[C@@H](c1ccc2cc(O)ccc2c1)C(C)(C)C(=O)O	-6.9%	.	.	.	.	.
CCCN(C(=O)CSc1ncccn1)C1CCS(=O)(=O)C1 (stereo not drawn)	.	.	.	5.0%	.	.
Cn1c(=O)c2c(nc(NC(Cc3ccccc3)C(=O)O)n2Cc2ccccc2)n(C)c1=O (stereo not drawn)	11.0%	13.4	6.57µM*	-2.9%	54.4%	10.0
CC1CN(C(=S)NC2CCCC2)CC(C)O1 (stereo not drawn)	3.6%	-0.8	22.9%	13.6%	-13.7%	-2.3
COc1ccc(CCNC2=C(Cl)C(=O)N(CCc3ccccc3)C2=O)cc1OC	8.5%	7.4	.	9.0%	?	11.9
CCc1cc2c(NCC3CCCO3)nc(C)nc2s1 (stereo not drawn)	-5.5%	-3.5	-13.2%	4.5%	?	-4.0
COc1ccc(CCC(=O)Nc2ccc(Br)cn2)cc1	?	77.7	-8.9%	4.1%	.	38.3*
CC(=O)Nc1ccc(S(=O)(=O)c2ccc(C)cc2)cc1	-4.6%	-11.0	?	-1.1%	2.1%	-1.2
Cc1nc2ccccc2c(=O)n1NC(=O)COc1ccccc1	-2.5%	-4.1	0.8%	-0.3%	.	-7.7
Fc1ccccc1NC(=S)NCCc1ccc(Cl)cc1	-67.9%	73.9*	?	-0.4%	?	53.5*
CCOC(=O)c1sc2ncnc(Nc3cccc(C(=O)O)c3)c2c1C	-1.7%	-3.3	-17.3%	28.6%	-6.8%	-0.7
SMILES	NS1 function inh	Shiga toxin inh	Pf growth 48h	SARS PLP yeast	Pf growth 96h	Cycloheximide cs
O=C(Nc1ccc2c(c1)OCO2)Nc1ccc(F)cc1F	6.8%	86.7*	90.0%	0.1%	?	65.0*
O=C(CSc1nnc(-c2cccnc2)o1)c1cc2ccccc2oc1=O	?	23.9	7.38µM*	-1.1%	1.0%	4.4
CCN=c1scc(-c2cccs2)n1/N=C/c1cc(OC)ccc1O	-15.6%	41.1	114.7%	0.3%	13.3%	51.1*
COCCCN=C1NN=C(c2cc(C)n(Cc3ccccc3Cl)c2C)CS1	.	45.3*	?	0.4%	?	21.6*
COc1cccc(OCCn2cc(C=O)c3ccccc32)c1	?	.	70.4%	-3.5%	-21.7%	22.8*
Cc1ccccc1C(=O)O/N=C/c1c(N2CCOCC2)n(C)c2ccccc12	-276.2%	-19.9	2.62µM*	-22.1%	2.33µM*	1.1
CC12CCC(=O)N1C(C(=O)Nc1cc(C(F)(F)F)ccc1N1CCCCC1)CS2 (stereo not drawn)	.	.	9.28µM*	2.5%	?	.
COc1ccc(-c2nc3ccccc3n2OCC(=O)O)cc1	1.9%	25.2	140.8%	-1.2%	72.5%	21.0*
CCOCCCn1c(=N)c(C(=O)NCc2ccc3c(c2)OCO3)cc2c(=O)n3ccccc3nc21	2.0%	-10.4	?	-24.9%	.	-1.6
CC(C)(O)C#Cc1ccc(CNC[C@H]2O[C@@H](n3cnc4c(N)ncnc43)[C@H](O)[C@@H]2O)s1	.	.	.	1.7%	.	.
O=C(C1=C[C@@H](c2ccccc2)C[C@@H](OCc2ccc(CO)cc2)O1)N1CCN(Cc2ccc3c(c2)OCO3)CC1	-9.2%	-3.3	?	-2.2%	?	-0.9
CCCc1nc(C(C)(C)O)c(C(=O)O)n1Cc1ccc(-c2ccccc2-c2nn[nH]n2)cc1	.	-8.7	.	5.2%	.	-1.5
O=C1CCC(=O)N1OCCCOc1ccccc1	-2.6%	-4.5	.	2.4%	-21.0%	-0.9
CCN(CC)C(=O)CSc1nc2c(sc(=S)n2-c2ccccc2)c(=O)n1-c1ccc(OC)c(OC)c1	8.1%	17.4	4.65µM*	1.8%	8.2%	-1.0
Cc1oc2ccc(NS(=O)(=O)c3ccc(C(C)(C)C)cc3)cc2c1C(=O)Nc1ccccc1	38.9%	1.2	?	-20.4%	-8.2%	0.4
COc1ccc(N2CCN(CCCn3c(=S)[nH]c4ncccc4c3=O)CC2)cc1	13.1%	-1.2	.	13.5%	13.1µM*	-4.4
C=CCn1c(C(C)(C)C)nc2ccccc21	-2.3%	-5.4	1.2%	-0.6%	-26.6%	-2.1
CC(C)c1onc(C(=O)Nc2cccc(O)c2)c1[N+](=O)[O-]	.	145.4*	-29.4%	1.0%	92.3%	31.4*
Cc1cc(C)c(S(=O)(=O)NCC(c2ccco2)N2CCc3ccccc3C2)c(C)c1 (stereo not drawn)	.	.	9.28µM*	1.5%	?	.
Cc1cc(C)c(NC(=O)c2cc(C(=O)O)ccc2C(=O)O)c([N+](=O)[O-])c1	.	-3.0	-4.6%	-4.2%	2.33µM*	-3.2
COc1ccc2nc3c(cc2c1)c(NC(=O)CC(C)C)nn3CC(C)C	0.1%	-4.3	5.22µM*	-3.0%	?	-0.9
COc1cc(CC(=O)O)c([N+](=O)[O-])cc1OC	7.2%	19.4	1.8%	-0.3%	26.0%	-3.3
Cc1ccc2c(CN3CCN(S(=O)(=O)c4ccc5c(c4)OCCO5)CC3)cc(=O)oc2c1C	3.3%	-4.8	9.28µM*	1.4%	?	-2.0
